Calpain2 inh – inhibitors of pig calpain II. inhibition, % at 16 µM. purified calpain II, fluorogenic peptide substrate, 30 min. hit rate 0.37% among 220,000. AID 1236;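 active = inhibition above about 50%, limit read from the data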
TNF necrop inh – TNF-alpha cell death inhibition in Jurkat FADD-/- cells | Jurkat FADD-/- TNF necroptosis rescue, ATP luminescence, 24 h; 0 = TNF only, 100 = no-TNF cells | activation (protection from cell death), % at 10 µM | hit rate 0.068% among 220,000 | AID 463075;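 active = activation, meaning protection from cell death, of at least 50% relative to plate controls; inactive = activation below 50%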;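 also: necroptosis triggered by 40 ng/mL TNF-alpha added together with compound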
ROMK primary – modulates human ROMK potassium channel activity | Tet-inducible ROMK, thallium flux fluorescence; actives lie on both sides | B-score at 10 µM | P48048 | hit rate 2% among 130,000;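 active = signal ratio slope over the read window, or its plate-corrected B-score, at least 3 SD from the plate mean, either direction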;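 also: B-score of the F/F0 ratio slope over 7 to 12 s after thallium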
Target sequence (P48048 whole entry, looked up): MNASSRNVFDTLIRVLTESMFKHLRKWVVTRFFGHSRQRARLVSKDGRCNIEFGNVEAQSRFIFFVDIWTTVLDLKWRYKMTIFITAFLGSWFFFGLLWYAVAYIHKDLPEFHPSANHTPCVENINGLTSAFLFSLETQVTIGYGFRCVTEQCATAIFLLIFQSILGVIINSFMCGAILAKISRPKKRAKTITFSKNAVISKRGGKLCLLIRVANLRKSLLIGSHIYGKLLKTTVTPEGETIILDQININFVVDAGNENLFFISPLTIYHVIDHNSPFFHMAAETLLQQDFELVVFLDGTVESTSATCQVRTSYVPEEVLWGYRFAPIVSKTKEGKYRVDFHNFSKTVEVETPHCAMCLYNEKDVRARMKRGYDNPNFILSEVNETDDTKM
zVAD death inh – L929 zVAD cell death inhibition. L929 zVAD necroptosis rescue, ATP luminescence, 24 h; with zVAD 60 µM. viability rescue, % at 10 µM. hit rate 0.38% among 220,000;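 active = activation, scaled between plate controls, above about 75%, limit read from the data; inactive = activation under that limit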;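 also: 0% = zVAD with DMSO and 100% = DMSO alone without zVAD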
14-3-3 Bad PPI – disrupts binding of bovine 14-3-3 zeta to phospho-Bad peptide; P63103; TR-FRET 14-3-3zeta/Dy647-pBad peptide displacement, 1 h; inhibition, % at 21.7 µM; hit rate 0.71% among 220,000;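 active = inhibition above about 70%, limit read from the data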;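 also: 0% = full 14-3-3 plus peptide FRET controls and 100% = background without 14-3-3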
Efa HMGR inh – E. faecalis class II HMG-CoA reductase inhibition; purified E. faecalis HMGR, NADPH absorbance 340 nm kinetic; inhibition, % at 10 µM; hit rate 0.41% among 190,000;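 active = inhibition above a set limit, the median over all tested compounds plus 3 SD, cut at about 9.5% in these data; inconclusive = no clear call, values can overlap the other calls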;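 also: enzyme runs in reverse so mevalonate oxidation gives rising NADPH absorbance; 0% = complete reaction with DMSO and 100% = background rate lacking mevalonate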
ROMK retest – human ROMK channel modulation, retest confirmation | ROMK thallium flux, fluorescence ratio; active compounds read low | shares compounds with ROMK primary | normalized thallium flux (F/F0 slope) at 10 µM | hit rate 54% among 3,000 | AID 1917;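 active = Flux at 10 µM at least 3 SD below or above vehicle control mean in one or both replicates; inconclusive = no clear call, values can overlap the other calls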
* marks the source's active call; other numbers are inactive results; u = inconclusive; x = no result shown. Rows were chosen to be rich in hits. Some 3% of all compounds tested hit in one or more screens of this group.

SMILES | Calpain2 inh | TNF necrop inh | ROMK primary | zVAD death inh | 14-3-3 Bad PPI | Efa HMGR inh | ROMK retest
O=C(CNc1cccc(C(F)(F)F)c1)N/N=C/C1CCCCC1 | -10.9 | 1.1 | -0.0151 | 0.9 | -25.0 | -4.7 | x
Cc1cc(Br)cn2ccnc12 | 5.6 | -0.9 | 1.17* | 0.4 | 9.5 | -3.9 | 0.0801
COc1ccc2c(c1)[nH]c1c(N3CCSCC3)ncnc12 | -7.0 | -10.0 | x | 3.2 | 2.2 | x | u
CCOc1ccc(/C=C/[N+](=O)[O-])c2ccccc12 | -2.8 | -14.9 | -3.78* | 4.3 | -17.3 | -2.6 | 0.0426*
Cc1cc(C(=O)CSc2nc3ccccc3c(=O)n2C)c(C)n1CC1CCCO1 (centres undefined) | -47.5 | -14.6 | -8.54* | -0.6 | -11.9 | 1.4 | 0.0603*
N#C/C(=C(/O)C(Cl)(Cl)Cl)c1nc2ccccc2[nH]1 | 7.4 | -3.9 | -4.95* | 0.2 | 11.8 | x | 0.045*
COc1cccc(-c2nnc(SCC(=O)Nc3cc(C)ccc3OC)n2N)c1 | 3.6 | -3.0 | x | 0.1 | 3.5 | -0.1 | u
O=C(CSc1nc2ccccc2n1CCc1ccccc1)N1CCOCC1 | -13.2 | 1.2 | 0.378 | -1.0 | 3.6 | -14.7 | x
COc1ccc(-n2c(C)nc3cc(C(=O)NCc4ccc5c(c4)OCO5)ccc32)cc1 | 25.2 | 0.9 | 4.25* | 0.3 | 9.2 | -0.2 | 0.0923
N#Cc1c(NCc2ccccc2)ccnc1NCc1cccnc1 | -12.8 | -8.2 | x | -0.4 | -8.3 | 2.4 | 0.0731
CCN(CCCn1c(=S)[nH]c2ccc(N3CCOCC3)cc2c1=O)c1ccccc1 | -45.3 | -0.2 | 0.505 | 0.5 | -9.7 | -6.0 | x
CC(C)(CO)NC(=O)CC1C(=O)NCCN1Cc1ccc(-c2ccccc2)cc1 (centres undefined) | -51.0 | 1.6 | -0.0206 | -1.6 | -12.3 | -4.7 | x
CC(=O)Nc1cccc(NC(=O)Nc2cccc(Cl)c2C)c1 | -17.8 | -0.4 | 0.179 | 1.3 | -1.1 | -1.2 | x
Cc1ccc(CNS(=O)(=O)c2ccc3oc(C(=O)O)c(C)c3c2)cc1 | -16.1 | 0.6 | x | 0.2 | 41.4 | -3.6 | x
COCCOC(=O)/C(=C\c1cc(C(C)(C)C)c(O)c(C(C)(C)C)c1)C(C)=O | 15.9 | -3.8 | x | 2.1 | -0.8 | x | 0.0612*
O=C1CC(N2CCN(Cc3ccc4c(c3)OCO4)CC2)C(=O)N1c1cccc2ccccc12 (centres undefined) | -11.0 | 0.8 | -3.09* | 2.9 | -12.9 | -10.5 | 0.0553*
Cc1noc(C)c1CS(=O)(=O)c1ccc(Br)cc1 | 13.3 | -2.2 | x | -0.3 | 5.0 | -2.2 | 0.0819
CCCCCCCCNC(=S)NCCN1CCCCC1 | 26.7 | -3.2 | -2.59* | 1.9 | 14.5 | -18.0 | 0.0482*
O=C(/C=C/c1cn(CC(O)CN2CCCCC2)c2ccccc12)c1ccccc1 (centres undefined) | 8.9 | -27.8 | x | 31.9 | -1.9 | x | 0.057*
CN(/N=C/c1cccnc1)c1cnn(-c2ccc(F)c(Cl)c2)c(=O)c1Cl | -407.4 | 1.7 | 1.66* | 0.0 | 18.2 | -6.3 | 0.0893
CC1(C)Cc2nc(NC3CCCCC3)c(C#N)cc2CO1 | -458.0 | 1.5 | -2.52* | 2.2 | -20.7 | -6.5 | 0.072
Cc1ccc(C(NC(=O)C(C)C)c2cc([N+](=O)[O-])c3cccnc3c2O)cc1 (centres undefined) | -88.0 | -3.1 | 3.28* | 0.4 | 0.2 | 3.7 | 0.0812
Cn1c(Cc2ccccc2)nnc1SCc1nc2ccccc2c(=O)[nH]1 | 11.7 | 1.7 | 2.53 | -0.7 | 1.8 | 3.7 | 0.0859
Cc1ccc2c(c1)nnn2C1CCN(CC(=O)Nc2ccccc2N2CCOCC2)CC1 | -4.5 | -2.6 | -4.24* | 0.4 | -13.8 | 5.8 | 0.0554*
Cc1ccc2nc(Cl)c(CNCc3ccccc3)cc2c1 | -26.0 | 0.7 | -0.14 | 1.8 | -25.1 | -2.9 | x
CC(=O)Nc1ccccc1O | -8.3 | 1.2 | x | 0.9 | 2.5 | -0.9 | x
Cc1sc2ncn(CCn3cnc4sc(C)c(C)c4c3=O)c(=O)c2c1C | -94.9 | -1.5 | -0.0501 | -0.2 | 4.8 | -4.2 | x
COCCCNC(=O)C1CCC(CNS(=O)(=O)c2ccc(Cl)cc2)CC1 (centres undefined) | -3.1 | 1.6 | x | 0.2 | -4.8 | 0.1 | 0.0863
Cc1ccc(C)c(-n2nnnc2Sc2nnnn2-c2ccccc2)c1 | -2.5 | -20.7 | -4.59* | -0.6 | -6.2 | 3.6 | 0.0585*
O=c1[nH]c(/C=C/c2cccc3ccccc23)nc2ccccc12 | -2.7 | 0.1 | -0.421 | 0.2 | 58.1 | -0.6 | x

Screening results as filed in PubChem BioAssay.
